# The list is not random: actives were taken first. Their share in the collection is about 13%.
# CHX counter – affects cycloheximide protein synthesis inhibition readout, counter-screen | AID 2314 | max response, % | actives 12% (n = 300,000) | cell reporter, cycloheximide protein synthesis inhibition counterscreen; in the data active = max response mostly above about 13%, no sharp cut-off; inactive = mostly below about 14%; note: read at 38.3 µM for the half of the compounds with a filed dose
# FMDV antiviral – blocks foot and mouth disease virus | actives 1.2% (n = 410,000) | Potency, µM (titrated, usually from 57.9 µM), actives largely listed as inhibitors | FMDV antiviral cell-based qHTS | AID 1159524; calls by dose curve; tested in HEK293T cells; note: read-out not given here; nearly all actives have a fitted effect of over 45% in size
# LASV entry inh – blocks Lassa virus binding to or entry into cells | Lassa virus pseudotype entry inhibition, cell reporter | Potency, µM (series often up to 37.9 µM), usual class: inhibitors | actives 1.2% (n = 300,000) | AID 540256; calls by dose curve; tested in HEK293 cells; note: nearly all actives have a fitted effect of over 50% in size
# Marburg entry inh – blocks Marburg virus binding to or entry into cells; Marburg virus pseudotyped entry inhibition, cell reporter; Potency, µM (top dose mostly 37.8 µM), usual class: inhibitors; actives 1.8% (n = 300,000); AID 540276; calls by dose curve; tested in HEK293 cells
# Shiga toxin inh – Shiga toxin inhibition; Vero cells, Shiga toxin protein synthesis inhibition reporter; inhibition, % at 38.7 µM; actives 9.2% (n = 290,000); in the data active = inhibition mostly above about 28%, no sharp cut-off; inactive = mostly below about 43%
# HCV inhibitor – blocks hepatitis C virus. Potency, µM (top dose mostly 41.8 µM), actives largely listed as inhibitors. actives 3.4% (n = 340,000). Huh7.5.1 HCVcc-Cre infection, luciferase reporter, 44 h. AID 651820; active = well fitted inhibition curve with a large enough effect; inconclusive = small, poorly fitted or top-dose-only effect, or another doubt; inactive = no such curve, though single readings can be large or run the other way
#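 Antiviral activity was scored by luciferase reporter output from cells infected with HCVcc-Cre (~0.5 moi) in presence of compound, 44 h infection period, cells seeded 1,000/well 4 h prior.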
# A number is an active result; n = inactive; u = inconclusive; x = not tested or not shown; [ ] = dose if it differs, or a comment.
SMILES,CHX counter,FMDV antiviral,LASV entry inh,Marburg entry inh,Shiga toxin inh,HCV inhibitor
O=C(CN1CCc2ccccc2C1)Nc1ccccc1N1CCCCCC1,n,u,n,18.3µM,n,u
O=C(c1ccco1)N(Cc1ccccc1)Cc1ccccn1,n,n,n,n,n,n
O=C(Oc1cccc(/C=N/Nc2nc(N3CCOCC3)nc(N3CCOCC3)n2)c1)c1ccco1,n,u,n,u,n,1.1µM
Cc1ccc(S(=O)(=O)N2CCOCC2)cc1C(=O)N1c2ccccc2Sc2ccccc21,n,n,n,u,n,10µM
CCN(CC)CCOc1ncnc2c1oc1ccccc12,n,n,n,n,n,n
O=C(N/N=C/c1cccs1)c1cc(-c2ccc3ccccc3c2)n[nH]1,39,n,n,u,54,u
CCN1C(=O)C(C)C=C(C)C=C1C (centres undefined),x,n,x,x,x,x
Fc1cccc(NCc2cn3ccccc3n2)c1,51,n,u,u,126,n
O=C1[C@H]2CC3CCC2(O3)[C@@H]2OCCCN12 (some centres undefined),x,n,x,x,x,n
CC(C)(C)C(=O)Nc1ccc(C(=O)N/N=C/c2ccccc2OC(=O)c2ccccc2)cc1,n,n,u,u,n,u
COc1cc(OC)cc(C(=O)Nc2ccc3nc4c(c(Nc5ccc(OC)c(OC)c5)c3c2)CCCC4)c1,x,u,u,2.51µM,x,x
CCN(c1ccc(OC)cc1)S(=O)(=O)c1cc(-c2cc(C)no2)ccc1C(C)C,n,n,x,x,n,12.6µM
CCSc1nc2c([nH]c3ccccc32)c(=O)n1C,n,n,x,x,n,n
Cc1cn2c(=O)cc(COC(=O)c3cccc(NC(=O)COc4ccccc4Cl)c3)nc2s1,x,8.91µM,n,x,x,x
Fc1ccc(-c2noc(-c3ccc4c(c3)CCO4)n2)cc1,56,n,10µM,u,77,n
COc1ccc(OCc2cc(C(=O)NCCN3CCCC(O)C3)no2)c(Cl)c1 (centres undefined),n,n,n,n,n,u
O=C1c2ccccc2NC2(CCCCC2)N1N=C1CCCCC1,60,n,n,n,44,n
CCOc1ccc(C(=O)NCC(=O)Nc2ccc(N3CCOCC3)cc2)cc1OCC,21.4,n,x,x,124.1,n
COCCCNC(=S)N/N=C/c1cccc(OC)c1O,42,n,n,n,49,u
N#Cc1ccsc1NC(=O)CN1CCN(S(=O)(=O)c2ccccc2C(F)(F)F)CC1,n,n,n,n,n,n
Cc1nc(Cl)cc(N/N=C/c2ccc(O)cc2O)n1,44,n,u,u,28,n
CCOc1ccc2nc(NC(=O)CSc3ccccc3)sc2c1,18,n,u,n,n,u
Cc1cc(C)n(-c2nc3ccccc3c(=O)n2OCc2ccc(F)cc2)n1,18,n,n,n,n,n
O=C1C2=C(NC(=S)NC2c2ccc(Cl)cc2)NC(c2ccc(Cl)cc2)N1c1ccc(Cl)cc1 (centres undefined),n,u,n,16.4µM,n,n
CC(=O)Nc1ccc(NC(=O)COC(=O)c2ccc([N+](=O)[O-])o2)cc1,x,n,n,n,x,n
SMILES,CHX counter,FMDV antiviral,LASV entry inh,Marburg entry inh,Shiga toxin inh,HCV inhibitor
C/C(=N\NC(=O)c1cc(-c2ccccc2C)nc2ccccc12)c1cccnc1,n,n,n,n,n,n
Cc1ccc(S(=O)(=O)n2cccc2/C=C/[N+](=O)[O-])cc1,x,15.8µM,x,x,x,x
COc1ccccc1-c1cc(C(=O)N/N=C/c2cccs2)c2ccccc2n1,n,n,u,u,n,u
Cc1ccccc1C(=O)OCC(=O)N(C)c1ccccc1,24.4,n,n,n,n,n
CCOc1ccc(/C=N/NC(=O)c2cc3c(OC)cc(OC)c(OC)c3[nH]2)cc1,n,n,x,x,n,11.2µM
CC(C)OCc1ccc(C(=O)N2CCN(CC(=O)N3CCCC3)CC2)cc1,x,n,n,n,x,n
COc1ccccc1[C@@H]1C(c2ccc(F)cc2)=NN(c2ccccc2)[C@H]1C(=O)N1CCOC1=O,n,n,n,n,n,n[8.37 µM]
NNC(=O)c1cn2ccccc2n1,29.0,n,n,u,59.6,n
CC(=O)NCCCNc1ccc([N+](=O)[O-])cc1,23,n,n,n,35,n
Cc1cc(F)ccc1NS(=O)(=O)c1cccc2nsnc12,n,n,n,n,n,n
O=C(NC(=O)c1ccc(F)cc1F)Nc1ccc(Cl)cc1,n,n,n,u,n,n
Cc1ccc2sc(N(CCCN(C)C)C(=O)c3ccc(S(=O)(=O)N(C)C)cc3)nc2c1C,n,n,x,x,n,u
O=C(O)CSC1CC(=O)N(c2ccc(Cl)c(Cl)c2)C1=O (centres undefined),n,n,n,u,n,n
CCn1c(NCc2ccc3c(c2)OCO3)nc2ccccc21,22.0,n,n,u,n,n
CCc1nnc(NS(=O)(=O)c2ccc(N/C=C/C(=O)c3ccc(C)cc3)cc2)s1,39,n,n,n,93,n
COc1ncnc2c1ncn2CCCNCc1ccco1,x,n,x,x,x,x
COc1ccc(C(=O)NNC(=O)c2ccccc2[N+](=O)[O-])cc1,32,n,n,u,37,n
CCOC(=O)c1cc(C)n(CCCN2CCOCC2)c1C,n,n,n,n,n,n
CSc1ccccc1C(=O)NCCS(=O)(=O)N1CCN(c2ccc(F)cc2)CC1,x,n,n,n,x,n
COc1ccccc1C(=O)Nc1ccc2oc(-c3cccc(Cl)c3Cl)nc2c1,x,n,n,x,x,x
COc1ccc(NC(=S)N(CCC(C)C)C(C)c2ccncc2)cc1 (centres undefined),n,n,n,n,n,n
CCC(=O)c1ccc(OC(=O)N2CCOCC2)cc1,22.5,n,x,x,33.1,n
Cc1ccccc1C(=O)Nc1sc2c(c1C(=O)O)CCC2,n,n,n,u,n,n
c1ccc(-n2cnc3cc(NCc4ccccn4)ccc32)cc1,59,x,u,n,82,u
COc1ccc2c(c1)OC1(C)CC2C(C(=O)c2ccccc2OC)C(=O)N1 (centres undefined),n,n,n,n,n,n
SMILES,CHX counter,FMDV antiviral,LASV entry inh,Marburg entry inh,Shiga toxin inh,HCV inhibitor
Cc1cnc(C(=O)Nc2nnc(C(C)C)s2)cn1,41.4,n,n,u,70.6,n
CN(CC(=O)Nc1cccc(F)c1)C(=O)c1ccc(OCc2cn3ccccc3n2)cc1,x,n,x,x,x,n
CN(Cc1ccco1)C(=O)c1ccc(S(=O)(=O)N2CCCCCC2)cc1,x,n,x,x,x,n
Fc1cc(F)c2nc(N3CCCC3)sc2c1,29,n,n,n,150,n
CCc1ccc(NC(=O)c2nc(S(=O)(=O)Cc3ccccc3)ncc2Cl)cc1,n,x,x,x,n,x
CC(C)(C)c1ccc(C(=O)c2c[nH]c(C(=O)NCc3cccnc3)c2)cc1,20,n,n,u,n,n
Cc1cc(Cl)c2oc(C(=O)NCCN3CCCCC3CO)c(C)c2c1 (centres undefined),14.8,n,n,n,n,x
C/C(=N/N=C/c1ccc(N(C)C)cc1)c1ccccc1,47.2,10µM,u,u,167.6,n
CC(C)C[C@@H](COCc1ccc(F)cc1)N1CCN(C(=O)c2cccc(C(F)(F)F)c2)CCC1=O,x,n,x,x,x,x
